Here are results for 17 compounds from PubChem BioAssay (NCI).

About 83,000 compounds went through this panel and 20% of them were active in at least one assay; those are over-represented in the sample as a whole.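 The endpoint reported here, percent growth, reads 100 for growth as untreated, 0 for no net growth and -100 for all cells dead.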 The source made the active and inactive calls. How the source made its calls: active means growth percent below 10; inactive means the rest.

The test concerns MDA-MB-468 breast. Description: NCI-60 one-dose screen, 48 h (100 = growth as untreated, 0 = no growth, -100 = all killed). To be noted: 10 µM unless noted.
Regarding `O=C(NNc1nc2cc(F)ccc2n2cncc12)c1cnccn1`, the growth was 31.7% (inactive). Consider `CCOC1=C(Cl)C(=O)C(OCC)=C(Cl)C1=O`, for which the growth was 103% (inactive). For the compound `CNC(=O)c1c(NC(=O)c2ccccc2C(F)(F)F)sc2c1CCC(=O)C2`, the growth is 25.1% (inactive). Regarding `Cc1ccc(S(=O)(=O)Oc2ccc(Br)cc2Br)cc1`, the growth was 23.7% (inactive). As for `O=C(NCCNc1cc(-c2cn(-c3ccccc3)nc2-c2cccc(O)c2)ccn1)Nc1ccccc1`, the figure is 64.9% (inactive); as for `CCOC(=O)c1ccc(N2C(=O)C(Cl)(c3ccccc3)C2c2ccco2)cc1` (configuration not stated), 65.9% (inactive); as for `COc1ccc(CN2c3ccccc3Sc3ccccc32)c(F)c1`, 2.44% (active). In the case of `N#CC(C#N)C(C#N)C#N`, the growth is 99.7% (inactive). `CN(C)CCOc1ccccc1NC1=C(Cl)C(=O)C(Nc2ccccc2OCCN(C)C)=C(Cl)C1=O`: the growth was -53.6% (active).

For the compound `OCC(O)c1nc2ccc3[nH]ncc3c2c2c1CCCC2` (configuration not stated), the growth is -28.1% (active). As for `CC1Cc2cc(F)ccc2-n2cccc21` (configuration not stated), the figure is 136% (inactive); as for `O=C(O)c1cc([N+](=O)[O-])ccc1Cl`, 109% (inactive). Take `CCCCC/C=C\C/C=C/CCCCCCCCNC(=O)Nc1ccc([N+](=O)[O-])cc1`: the growth is 84.5% (inactive). Take `O=c1[nH][nH]c(=O)c2cc([N+](=O)[O-])ccc12`: the growth is 109% (inactive). For the compound `CCCCCCN(CCCCCC)C(=N)c1ccnc2ccccc12`, the growth is 12.5% (inactive).

Regarding `CCCC(=O)Nc1ccccc1C(=O)O`, the growth was 106% (inactive). On to `COc1cc(C)c(Cl)cc1C1=NN(c2ccc(S(N)(=O)=O)cc2)C(/C=C/c2ccccc2)C1` (configuration not stated), for which the growth is 41.2% (inactive).
